Values joined by “and” are separate entries in the source; they are usually repeats but may differ in a detail not shown here. Identical values can stand only once. In all, about 350,000 compounds went through this assay and about 700 (0.2%) were called active. Entries that show only a call come without a potency. The full list was thinned out, with actives kept by preference. Unmarked numbers belong to inactive results. Calls come from the whole dose curve; as a rule, active = well fitted inhibition curve with a large enough effect; inconclusive = small, poorly fitted or top-dose-only effect; inactive = flat fitted curve, though single readings scatter.
Potency is the fitted concentration of half-maximal effect.

The target in the assay is RecQ-like DNA helicase BLM (Homo sapiens) (UniProt P54132). In words: qHTS Assay for Inhibitors of Bloom's syndrome helicase (BLM). Note: nearly all actives have a fitted effect of over 35% in size. As to conditions: recombinant BLM DNA unwinding, fluorescence dequenching; series mostly up to 56.1 µM.
RecQ-like DNA helicase BLM (Homo sapiens), sequence (P54132 whole entry, looked up): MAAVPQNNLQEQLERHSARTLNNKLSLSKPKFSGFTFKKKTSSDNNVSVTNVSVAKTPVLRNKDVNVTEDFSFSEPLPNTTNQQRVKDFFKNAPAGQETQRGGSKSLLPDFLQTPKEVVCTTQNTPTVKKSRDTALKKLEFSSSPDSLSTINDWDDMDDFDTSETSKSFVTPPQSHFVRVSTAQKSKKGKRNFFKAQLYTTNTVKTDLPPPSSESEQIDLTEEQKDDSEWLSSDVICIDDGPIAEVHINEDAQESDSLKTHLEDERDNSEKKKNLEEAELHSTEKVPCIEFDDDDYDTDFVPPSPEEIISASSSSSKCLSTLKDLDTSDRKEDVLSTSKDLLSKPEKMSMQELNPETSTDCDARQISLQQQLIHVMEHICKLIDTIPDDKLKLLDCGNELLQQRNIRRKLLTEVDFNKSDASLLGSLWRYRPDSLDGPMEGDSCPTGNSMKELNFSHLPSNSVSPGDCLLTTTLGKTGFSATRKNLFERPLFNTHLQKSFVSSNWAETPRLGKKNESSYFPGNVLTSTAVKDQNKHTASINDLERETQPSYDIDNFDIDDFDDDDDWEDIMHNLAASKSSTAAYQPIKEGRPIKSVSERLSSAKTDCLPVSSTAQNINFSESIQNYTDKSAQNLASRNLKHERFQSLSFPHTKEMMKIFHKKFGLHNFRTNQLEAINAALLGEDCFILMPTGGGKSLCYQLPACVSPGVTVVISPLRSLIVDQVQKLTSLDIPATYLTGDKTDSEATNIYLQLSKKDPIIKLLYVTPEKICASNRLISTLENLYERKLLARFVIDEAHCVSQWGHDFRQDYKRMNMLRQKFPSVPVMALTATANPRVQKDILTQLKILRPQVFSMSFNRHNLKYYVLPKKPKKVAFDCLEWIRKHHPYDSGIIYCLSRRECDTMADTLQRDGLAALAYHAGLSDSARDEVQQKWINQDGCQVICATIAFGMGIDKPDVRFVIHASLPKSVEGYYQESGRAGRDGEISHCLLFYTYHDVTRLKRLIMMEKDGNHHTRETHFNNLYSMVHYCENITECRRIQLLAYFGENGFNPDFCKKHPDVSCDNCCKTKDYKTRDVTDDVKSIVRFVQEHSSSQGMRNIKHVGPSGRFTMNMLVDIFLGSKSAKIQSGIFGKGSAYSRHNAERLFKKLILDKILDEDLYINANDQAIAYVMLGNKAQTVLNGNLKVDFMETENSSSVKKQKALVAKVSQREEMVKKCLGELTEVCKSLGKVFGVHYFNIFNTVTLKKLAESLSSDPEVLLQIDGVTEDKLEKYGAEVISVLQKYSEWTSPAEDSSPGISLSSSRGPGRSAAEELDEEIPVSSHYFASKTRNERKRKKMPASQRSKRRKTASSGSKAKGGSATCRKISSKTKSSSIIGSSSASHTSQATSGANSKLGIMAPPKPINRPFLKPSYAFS
`C=C1CCN(C(CC(C)C)C(=O)N2CCOCC2)S(=O)(=O)c2ccccc21` (centres undefined): the Potency result was “inactive”. Still for that read-out and setting: the entry for `CC(=O)OC1C([N+]2(C)CCCCC2)C[C@H]2C3CC[C@H]4C[C@H](OC(C)=O)C([N+]5(C)CCCCC5)CC4(C)C3CCC12C` (some centres undefined) is “inactive”; for `CCCS(=O)(=O)c1ncc(Cl)c(C(=O)Nc2scc(-c3ccccc3)c2C(=O)OCC)n1` it is “inactive”; for `c1ccc(CSc2nnc(-c3ccco3)c(-c3ccco3)n2)cc1` it is 14.1 µM (active). Consider `O=C(NCCSc1ccccc1)c1ccco1`, for which the Potency entry is “inactive”. With `Cc1c(S(=O)(=O)O)oc2c1C(=O)C(=O)c1c-2ccc2c1CCCC2(C)C`, the Potency was 31.6 µM (active). Consider `Nc1nc2[nH]c(=O)c(=O)[nH]c2c(=O)[nH]1`, for which the Potency result is “inactive”. Still for that read-out and setting: the entry for `Cc1nc([N+](=O)[O-])cn1CC(=O)Nc1ccc2c(c1)OCO2` is “inactive”; for `Cc1ccc(NS(=O)(=O)c2ccc(N/N=C/c3ccccc3OCC(=O)O)c([N+](=O)[O-])c2)c(C)c1` it is 7.08 µM (active).

`C=C[C@](C)(O)CCC1C(=C)CCC2[C@@](C)(CO)CCC[C@@]12C` (some centres undefined): the Potency entry was “inactive”.

As for `Cc1ccc(-c2nc(SCc3ccc(Br)cc3)n3[nH]c(=O)cc3n2)cc1`, the Potency was 28.2 µM (active). Turning to `COc1cccc(Nc2nc(N)c([N+](=O)[O-])c(NCc3ccco3)n2)c1`, the Potency is 3.55 µM (active). On to `COc1ccc(NC(=O)COCc2cc(-c3ccco3)on2)cc1`, for which the Potency result is “inactive”. Consider `COC(=O)[C@@]1(Cc2ccc(F)cc2)[C@@H]2[C@@H](CC(=O)[C@H]2CC(=O)C(=O)N2CCCC2)CN1C(=O)c1ccccc1`, for which the Potency entry was “inactive”. Same read-out and setting: the entry for `FC(F)(F)c1ccccc1-c1nc(-n2ccnc2)c2ccccc2n1` is “inactive”. Still for that read-out and setting: the entry for `CCCn1c(C)nc2c(NCCCCN(CC)CC)nc(C)nc21` is “inactive”; for `Cc1cc2nc(NC(=O)c3ccc(S(=O)(=O)N4CCOCC4)cc3)sc2cc1C` it is “inactive”.

On to `COc1cc(OC)c(NC(=O)c2nc(-c3ccncc3)no2)cc1Cl`, for which the Potency result was “inactive”. The same measure, in the same setting: the entry for `CCOc1ccc(OCC)c(NC(=O)CN(c2ccc(C)cc2)S(=O)(=O)c2c(C)n[nH]c2C)c1` is “inactive”. For the molecule `CC1(C)N=C(SCc2ccccc2Cl)c2ccccc2N1`, the Potency result was “inactive”. For `COc1cccc(S(=O)(=O)NCc2ccc(C(=O)NCc3ccccn3)cc2)c1`, the Potency entry is “inactive”.

Regarding `O=C(OCc1ccccc1)c1ccc(O)cc1`, the Potency result was “inactive”.

With `O=C(N/N=C/c1ccco1)c1ccc(NC(=O)C2CC2)cc1`, the Potency result was “inactive”. On to `CNc1nc(Nc2ccc(C)c(Cl)c2)nc(N)c1[N+](=O)[O-]`, for which the Potency entry was “inactive”. For `C=C1O[C@@](CO)(n2cnc3c(N)ncnc32)[C@H](O)[C@@H]1O`, the Potency result is “inactive”. In the case of `COc1ccc(C2(C#N)CCC(C(=O)O)CC2)cc1OC1CCCC1` (centres undefined), the Potency entry was “inactive”. Regarding `CCCNC(=O)c1c(N)n(-c2ccc(S(N)(=O)=O)cc2)c2nc3ccccc3nc12`, the Potency is 20 µM (active).

Take `COC(=O)C1=C(C(=O)OC)[C@@H]2N(Cc3ccccc3)c3ccccc3[C@@]23C[C@@H](C(=O)OC)N(S(=O)(=O)c2ccc(C(F)(F)F)cc2)C3=N1`: the activity change, negative = inhibition is 0.18% [at 12.4 µM].

As to `O=C(c1ccncc1)N1CCC2(CCCN(C(c3ccccc3)c3ccccc3)C2)CC1`, the Potency entry was “inactive”. Take `CCOC(=O)C1CCCN(C(=O)c2ccc3c(c2)sc2nc(-c4ccc(CC)cc4)cn23)C1` (centres undefined): the Potency entry is “inactive”.

Consider `O=C(N/N=C/c1ccco1)c1csc2c1CCCC2`, for which the Potency entry was “inactive”. As to `C=CC1=C2C=C(C3CC3)N(C(CO)CO)C=C2C(=O)C(C)(OC(=O)c2ccco2)C1=O` (centres undefined), the activity change, negative = inhibition was -12.4% [at 12.4 µM]. On to `COC(=O)CC1c2ccccc2C(Cc2ccc(OC)cc2)=C(C)N1C(=O)OC` (centres undefined), for which the activity change, negative = inhibition was 1.25% [at 12.4 µM]. Consider `Cc1cccc(CNc2ccnc(-c3cccnc3)n2)c1`, for which the Potency entry was “inactive”.

Take `CCOC(=O)c1c(C)[nH]c(C(=O)NCc2ccccc2OC)c1C`: the Potency result is “inactive”. Still for that read-out and setting: the entry for `O=C(c1cnccn1)N1CCC[C@@]2(CCN(Cc3ccncc3)C2)C1` is “inactive”; for `O=c1c(CCc2ccccc2)nc2cncnc2n1C1CC1` it is “inactive”. Consider `CC1CC[C@@]23CCC4(C)[C@@]5(C)CCC6C(C)(C)C(O)CC[C@@]6(C)C5C=C[C@@]4(OC2=O)C3C1C` (some centres undefined), for which the Potency result was “inactive”.

As for `Cc1ccc(-c2ncc(Cl)cc2-c2ccc(S(C)(=O)=O)cc2)cn1`, the Potency result is “inactive”.

Take `CCOC(=O)c1c(N)n(-c2cccc(C)c2C)c2nc3ccccc3nc12`: the Potency entry was “inactive”. Take `COc1ccccc1CNC(=O)C(=O)NCC(c1cccs1)S(=O)(=O)c1cccs1` (centres undefined): the Potency entry was “inactive”. On to `Cc1ccc(NC(=O)CSc2nc(CSc3ccc(C)cc3)cc(=O)[nH]2)cc1`, for which the Potency entry was “inactive”.

As for `Oc1ccc(Cl)c2c1CCC2`, the Potency result is “inactive”.

In the case of `O=C(Nc1cccc(F)c1)N1CCC2(CC1)CCN(S(=O)(=O)c1ccccc1)CC2`, the Potency result is “inactive”.

As for `Cc1cccc(-c2nc(SCc3ccc(Br)cc3)n3[nH]c(=O)cc3n2)c1`, the Potency entry is “inactive”.

Regarding `C/C=C(\C)C(=O)OC1C(OC(=O)C2(C)OC2C)c2cc3ccc(=O)oc3cc2OC1(C)C` (centres undefined), the Potency entry is “inactive”. As for `C=CCOC(=O)C(C(C)=O)C(NC(=O)OC)c1ccccc1` (centres undefined), the activity change, negative = inhibition was -4.39% [at 12.4 µM]. For the molecule `CCN1CC=C2C(C#N)=C(N)C(C#N)(C#N)[C@H](c3ccoc3)[C@H]2C1`, the Potency was 28.2 µM (active). On to `COC(=O)C(C(=O)OC)[C@@H]1CCCC(=O)C1`, for which the activity change, negative = inhibition is -7.4% [at 12.4 µM]. Consider `OCCC(O)CO` (centres undefined), for which the Potency entry is “inactive”.

On to `C=CCC(C)(O)c1ccco1` (centres undefined), for which the Potency result is “inactive”. For `COC(=O)[C@@]1(C)C=C[C@@H](Cc2ccccc2)N1C(C)=O`, the Potency result is “inactive”. In the case of `O=C(NCc1ccccc1)c1cc(-c2cccc(Cl)c2)on1`, the Potency entry is “inactive”.

As for `O=C(c1cc2c(s1)CCC2)N1CCN(c2ccccc2)CC1`, the Potency was 12.6 µM (active).

With `Cc1ccc(-c2nnc(SCC(=O)NCc3ccccc3)nc2-c2ccc(C)cc2)cc1`, the Potency entry was “inactive”. The same measure, in the same setting: the figure for `N#Cc1c(N2CCCCC2)nc(N)c2c(N)nc(SCC(=O)O)cc12` is 28.2 µM (active). As to `CC1CN(C(=O)N2CCC(C(=O)NCc3ccco3)CC2)c2cc(Cl)ccc2O1` (centres undefined), the Potency entry is “inactive”. Consider `Cn1c(COc2ccc(Cl)cc2)nc2ccccc2c1=O`, for which the Potency entry is “inactive”. On the same count and under the same terms, the figure for `COc1ccc(NC(=O)CSc2nc(NS(=O)(=O)c3ccc(C)cc3)cc(=O)[nH]2)cc1` is 22.4 µM (active); for `COc1ccccc1CNc1cc(-c2ccccc2CN(C)C)ncn1` it is “inactive”. In the case of `O=C(NCc1cccs1)c1cc(-c2ccccn2)nc2ccc(Br)cc12`, the Potency entry is “inactive”.

Consider `CCOc1ccc(NC(=O)c2ncoc2-c2ccco2)cc1`, for which the Potency result was “inactive”.

With `O=c1cc(-c2ccc(O)cc2)oc2c(-c3cc(-c4cc(=O)c5c(O)cc(O)cc5o4)ccc3O)c(O)ccc12`, the Potency entry is “inactive”. For the molecule `Nc1ccc2nc3c(=O)[nH]c(=S)[nH]c3nc2c1`, the Potency was 2.82 µM (active). Regarding `CC(=O)OCC1OC(C#CCCCc2ccccc2)C=CC1OC(C)=O` (centres undefined), the activity change, negative = inhibition is -2.87% [at 12.4 µM] and 2.33% [at 12.4 µM]. As to `N#Cc1cccc(CS(=O)(=O)c2nnnn2-c2cc(C(F)(F)F)cc(C(F)(F)F)c2)c1`, the Potency result is “inactive”.

Take `Cc1ccc(S(=O)(=O)NC(=O)COc2ccccc2C)cc1`: the Potency result is “inactive”. `CCCc1nc2c(c(=O)c3ccccc3n2C)c(=O)n1C1CCCCCC1`: the Potency result was “inactive”. The same measure, in the same setting: the entry for `O=c1cc2nc(-c3ccccc3)nc(SCCOc3ccc(Cl)cc3)n2[nH]1` is “inactive”; for `Oc1ccc(N=Cc2c(O)ccc3ccccc23)cc1` it is 31.6 µM (active). On to `COc1ccc(OC)c2sc(N3CCN(C(=O)C4COc5ccccc5O4)CC3)nc12` (centres undefined), for which the Potency entry is “inactive”. Turning to `CCOC(=O)c1c(SCC(=O)Nc2cccc(C)c2C)nc(=O)[nH]c1C`, the Potency result is “inactive”. `COC(=O)[C@@]1(Cc2ccc(OC)cc2)[C@H]2c3cc(C(=O)N4CCCC4)n(Cc4ccc(C(F)(F)F)nc4)c3C[C@H]2CN1C(=O)c1ccccc1`: the Potency result was “inactive”. The same measure, in the same setting: the figure for `O=C(O)C(c1ccccc1)N1C(=O)/C(=C\c2ccc(-c3cccc(Cl)c3)o2)SC1=S` (centres undefined) is 22.4 µM (active); for `CC(=O)Oc1c2c(c3c(c1CC=C(C)C)O[C@@]14C(=CC5CC1C(C)(C)OC4(C/C=C(\C)C(=O)O)C5=O)C3=O)OC(C)(CCC=C(C)C)C=C2` (some centres undefined) it is “inactive”. As for `O=C1CN(Cc2ccccc2)S(=O)(=O)c2ccccc21`, the Potency entry was “inactive”.

As for `CCCCC/C=C\C/C=C\C/C=C\CCCCC(=O)NCC(=O)O`, the Potency entry is “inactive”.

On to `Cc1ccc(/C=C(\C#N)C(=O)Nc2cccc3ncccc23)o1`, for which the Potency was 7.94 µM (active). On to `Cc1noc(C)c1-c1ccc2ncnc(NCc3ccc4[nH]ccc4c3)c2c1`, for which the Potency entry was “inactive”. For the molecule `CN(c1ccccc1)c1nc(N)c([N+](=O)[O-])c(NCc2ccco2)n1`, the Potency result was “inactive”. As for `COc1c(O)c2c(=O)cc(OC)c3c4c(OC)cc(=O)c5c(O)c(OC)c6c(c(c1C[C@@](C)(O)[C@H]6C(C)=O)c23)c54`, the Potency result is “inactive”. Still for that read-out and setting: the entry for `COC(=O)C1(C)C=CCN1C(=O)c1ccccc1` (centres undefined) is “inactive”; for `C=C1C([C@@]2(C)C(OC(C)=O)CC(=O)O[C@@](C)(COC(C)=O)C2CC(=O)OC)C(OC=O)C(OC(=O)C(O)C(C)CC)[C@]2(C)C(c3ccoc3)CC(=O)C12O` (some centres undefined) it is “inactive”; for `CC[C@]1([C@H]2O[C@@H]([C@@H]3O[C@](O)(CO)[C@@H](C)C[C@H]3C)C[C@H]2C)CC[C@@H]([C@]2(C)CC[C@@]3(C[C@@H](O)[C@@H](C)[C@@H]([C@H](C)[C@H](OC)[C@H](C)C(=O)O)O3)O2)O1` it is “inactive”. As for `COc1ccc(OCCCn2c(C3CC(=O)N(c4ccc(F)cc4)C3)nc3ccccc32)cc1` (centres undefined), the Potency result is “inactive”. Still for that read-out and setting: the figure for `CCOC(=O)c1c(C)[nH]c2c1-c1ccccc1C(=O)C2=O` is 2.82 µM (active); for `CCC[C@@H]1C[C@@]1(CCC)C(NS(=O)(=O)c1cccc2cccnc12)c1ccc(Cl)cc1` (some centres undefined) it is “inactive”. With `CN1CCCC1CCO[C@@](C)(c1ccccc1)c1ccc(Cl)cc1` (some centres undefined), the Potency result is “inactive”.

For the molecule `CC/C=C\C/C=C\C/C=C\C/C=C\C/C=C\C/C=C\CCC(=O)NCCc1ccc(O)c(O)c1`, the Potency entry is “inactive”. For `COc1ccc(S(=O)(=O)c2c(Nc3cccc(Cl)c3)sc(C(=O)c3ccccc3)c2N)cc1`, the Potency entry is “inactive”. On to `C[C@H]1Cc2c(-c3ccccc3)nc3c(c2CO1)CN(S(=O)(=O)c1ccc(Cl)c2nonc12)CC3`, for which the activity change, negative = inhibition was -0.0157% [at 12.4 µM]. In the case of `CC(C)C[C@@H](CC(=O)N[C@@H](CCC(=O)O)CC(=O)O)NC(=O)[C@@H]1CCCC[C@H]1NC(=O)C[C@@H](NC(=O)C[C@H](Cc1c[nH]c2ccccc12)NC(=O)[C@@H]1CCCC[C@H]1N)C(C)C`, the Potency entry was “inactive”.

Turning to `CCc1c2c(nc3ccc(O)cc13)-c1cc3c(c(=O)n1C2)COC(=O)[C@]3(O)CC`, the Potency result is “inactive”. On to `O=P(O)(O)OC[C@H](O)CO`, for which the Potency result was “inactive”.

(Values after PubChem BioAssay AID2528 (National Center for Advancing Translational Sciences (NCATS), 2010).)
